# Results as given in PubChem BioAssay (NCATS).
# Results filed as inconclusive are left out. Entries that show only a call come without a potency. Unmarked numbers belong to inactive results. The source made the active and inactive calls. Unless noted, the call rests on the fitted dose curve; in most records, active means well fitted curve in the direction sought with a large enough effect; inconclusive means small, poorly fitted or top-dose-only effect, or another doubt; inactive means no such curve, though single readings can be large; an effect the other way counts as inactive or inconclusive.
# Tests used:
# [1] = qHTS Assay for Identifying Gametocytocidal Compounds (AID 743244);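 further: actives lower the fluorescent signal which means gametocytes are killed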; conditions: P. falciparum 3D7 stage III-V gametocytes, alamarBlue, 72 h; stronger effect = lower value
# How it was run: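 Viability read-out was resazurin reduction (alamarBlue, 24 h) measured at Ex 525/Em 598 nm. Beforehand, late-stage (III-V) 3D7 P. falciparum gametocytes at 20,000 cells/well were incubated with compound 72 h at 37C under 5% CO2.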
# [2] = Primary qHTS for small molecule stabilizers of the endoplasmic reticulum resident proteome: Secreted ER Calcium Modulated Protein (SERCaMP) assay (AID 1508630); conditions: SH-SY5Y GLuc-SERCaMP (Gaussia luciferase released on ER calcium loss) secretion, thapsigargin, luminescence; series mostly up to 38.4 µM
# How it was run: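 GLuc-SERCaMP-expressing SH-SY5Y cells, pretreated 16 h with compound, are challenged with thapsigargin to empty ER calcium stores; after 4 h, coelenterazine is added directly to the medium and luminescence is imaged.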
# [3] = molecular target: Cytochrome P450 2C9 (Homo sapiens) (UniProt P11712); assay: qHTS Assay for Inhibitors and Substrates of Cytochrome P450 2C9 (AID 883); conditions: recombinant CYP2C9, luciferin-H luminescence, 60 min; series mostly up to 57.1 µM; further: potency means the concentration at half of the fitted maximal effect; nearly all actives have a fitted effect of over 60% in size
# Cytochrome P450 2C9 (Homo sapiens), sequence (P11712 whole entry, looked up): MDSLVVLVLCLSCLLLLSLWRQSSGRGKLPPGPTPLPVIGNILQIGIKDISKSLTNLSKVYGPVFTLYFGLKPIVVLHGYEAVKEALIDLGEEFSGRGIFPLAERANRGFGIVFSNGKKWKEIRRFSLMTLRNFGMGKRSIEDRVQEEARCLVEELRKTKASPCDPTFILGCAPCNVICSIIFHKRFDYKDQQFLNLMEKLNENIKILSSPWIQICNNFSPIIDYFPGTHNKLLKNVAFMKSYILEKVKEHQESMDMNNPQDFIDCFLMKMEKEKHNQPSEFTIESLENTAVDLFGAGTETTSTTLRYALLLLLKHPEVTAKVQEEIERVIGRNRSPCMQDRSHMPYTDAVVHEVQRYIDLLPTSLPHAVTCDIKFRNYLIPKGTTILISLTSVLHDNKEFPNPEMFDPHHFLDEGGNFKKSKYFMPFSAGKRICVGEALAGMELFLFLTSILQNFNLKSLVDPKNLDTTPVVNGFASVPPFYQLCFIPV
# How it was run: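 A luminogenic readout tracked human CYP2C9 (10nM) converting deoxyluciferin (100uM, at KM) in 25mM KPO4 during 60 min at 37C with regenerated NADPH. Values normalized to 57uM sulphaphenazole as complete inhibition.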
# [4] = molecular target: Pyruvate kinase PKM (Homo sapiens) (UniProt P14618); assay: qHTS Assay for Inhibitors of Human Muscle Pyruvate Kinase (AID 958); conditions: purified human PKM enzyme activity
# Pyruvate kinase PKM (Homo sapiens), sequence (P14618 whole entry, looked up): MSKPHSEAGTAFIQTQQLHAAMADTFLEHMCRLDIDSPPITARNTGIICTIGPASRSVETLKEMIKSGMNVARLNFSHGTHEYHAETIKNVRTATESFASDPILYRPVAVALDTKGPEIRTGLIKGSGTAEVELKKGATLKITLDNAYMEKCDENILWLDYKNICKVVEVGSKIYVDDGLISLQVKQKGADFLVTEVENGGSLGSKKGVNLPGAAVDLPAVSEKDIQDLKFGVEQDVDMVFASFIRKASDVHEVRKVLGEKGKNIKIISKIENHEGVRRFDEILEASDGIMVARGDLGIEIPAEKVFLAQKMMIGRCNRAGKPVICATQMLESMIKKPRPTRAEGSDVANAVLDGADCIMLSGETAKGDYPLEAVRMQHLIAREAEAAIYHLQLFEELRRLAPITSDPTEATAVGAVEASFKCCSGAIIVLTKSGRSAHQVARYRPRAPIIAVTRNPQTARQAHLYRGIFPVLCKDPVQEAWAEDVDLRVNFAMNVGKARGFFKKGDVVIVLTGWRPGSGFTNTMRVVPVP
# How it was run: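 Screening used highly purified human pyruvate kinase M2 under submaximal activity, with PEP at its Km and ADP below Km. After an hour at room temperature, ATP was read by luciferase luminescence.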
# [5] = molecular target: Luciferin 4-monooxygenase (Photinus pyralis) (UniProt P08659); assay: Biochemical firefly luciferase enzyme assay for NPC (AID 624030);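 further: purified P. pyralis luciferase at 10 nM with luciferin and ATP substrate; nearly all actives have a fitted effect of over 70% in size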; conditions: purified P. pyralis luciferase, luminescence, 5 min; series mostly up to 58.6 µM
# Luciferin 4-monooxygenase (Photinus pyralis), sequence (P08659 whole entry, looked up): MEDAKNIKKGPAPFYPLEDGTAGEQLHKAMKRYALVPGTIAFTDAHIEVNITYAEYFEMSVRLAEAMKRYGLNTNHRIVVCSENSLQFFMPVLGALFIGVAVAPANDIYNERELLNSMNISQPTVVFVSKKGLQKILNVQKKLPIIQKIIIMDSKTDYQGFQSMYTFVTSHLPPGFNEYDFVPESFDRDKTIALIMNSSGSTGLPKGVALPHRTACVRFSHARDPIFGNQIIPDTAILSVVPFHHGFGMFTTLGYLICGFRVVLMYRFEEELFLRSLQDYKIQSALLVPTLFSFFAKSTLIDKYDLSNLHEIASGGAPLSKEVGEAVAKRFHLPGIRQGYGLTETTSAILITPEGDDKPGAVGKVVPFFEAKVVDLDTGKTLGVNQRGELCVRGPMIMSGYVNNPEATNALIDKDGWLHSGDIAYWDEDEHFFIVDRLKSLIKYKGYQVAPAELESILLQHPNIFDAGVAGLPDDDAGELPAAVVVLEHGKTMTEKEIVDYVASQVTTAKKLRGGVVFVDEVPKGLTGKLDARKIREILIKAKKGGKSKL
# How it was run: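 Counter-screen for direct inhibition of the luciferase enzyme by approved-drug library compounds, run at 10 nM enzyme in 50 mM Tris acetate (final). Luminescence was read within 5 min of enzyme-buffer addition and normalized to PTC124 versus DMSO (0%).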
# [6] = S16 Schwann cell PMP22 intronic element beta-lactamase assay (AID 624044; calls by dose curve; further: nearly all actives have a fitted effect of over 15% in size); conditions: S16 rat Schwann cells, PMP22 element beta-lactamase FRET, 24 h; series mostly up to 38.3 µM
# How it was run: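 Rat S16 Schwann cells with beta-Lac driven by a PMP22 intronic element, compound-treated 24 h at 37 °C. LiveBLAzer FRET B/G read: 460 nm normalized to potassium clavulanate vs DMSO; 535 nm FRET as viability; concentration-effect curves classified.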
# [7] = system: CP260; assay: qHTS profiling for inhibitors of Plasmodium falciparum proliferation (AID 504749); further: nearly all actives have a fitted effect of over 60% in size; conditions: P. falciparum in erythrocytes, SYBR Green DNA, 72 h; series mostly up to 28.7 µM
# How it was run: (§1)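 P. falciparum-infected erythrocytes (0.3% parasitemia, 2.5% hematocrit final) were exposed to compounds for 72 h at 37 C in 5% CO2, then lysed with SYBR Green buffer overnight at room temperature; parasite DNA fluorescence was normalized to artemisinin and DMSO controls.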
# [8] = system: CP266; assay: as above; conditions: P. falciparum in erythrocytes, SYBR Green DNA, 72 h; series mostly up to 28.7 µM
# How it was run: as §1
# [9] = system: CP286; assay: as above; conditions: P. falciparum in erythrocytes, SYBR Green DNA, 72 h; series mostly up to 28.7 µM
# How it was run: as §1
# [10] = system: CP297; assay: as above; conditions: P. falciparum in erythrocytes, SYBR Green DNA, 72 h; series mostly up to 28.7 µM
# How it was run: as §1
# [11] = system: CP315; assay: as above; conditions: P. falciparum in erythrocytes, SYBR Green DNA, 72 h; series mostly up to 28.7 µM
# How it was run: as §1
# [12] = system: JCK; assay: as above; conditions: P. falciparum in erythrocytes, SYBR Green DNA, 72 h; series mostly up to 28.7 µM
# How it was run: as §1
# [13] = system: 7G8; assay: as above; conditions: P. falciparum in erythrocytes, SYBR Green DNA, 72 h; series mostly up to 28.7 µM
# How it was run: as §1
# [14] = system: CP262; assay: as above; conditions: P. falciparum in erythrocytes, SYBR Green DNA, 72 h; series mostly up to 28.7 µM
# How it was run: as §1
# [15] = system: DIV17; assay: as above; conditions: P. falciparum in erythrocytes, SYBR Green DNA, 72 h; series mostly up to 28.7 µM
# How it was run: as §1
# [16] = system: DIV30; assay: as above; conditions: P. falciparum in erythrocytes, SYBR Green DNA, 72 h; series mostly up to 28.7 µM
# How it was run: as §1
# [17] = system: ECU; assay: as above; conditions: P. falciparum in erythrocytes, SYBR Green DNA, 72 h; series mostly up to 28.7 µM
# How it was run: as §1
# [18] = system: TAB109; assay: as above; conditions: P. falciparum in erythrocytes, SYBR Green DNA, 72 h; series mostly up to 28.7 µM
# How it was run: as §1
# [19] = system: W2; assay: as above; conditions: P. falciparum in erythrocytes, SYBR Green DNA, 72 h; series mostly up to 28.7 µM
# How it was run: as §1
# [20] = molecular target: Calcium and integrin-binding protein 1 (Homo sapiens) (UniProt Q99828); assay: Confirmatory qHTS for Identification of Calcium Integrin Binding Protein 1 (CIB1) Competitor (AID 1508617); conditions: CIB1 binding competition assay, biochemical qHTS; series mostly up to 114 µM; further: nearly all actives have a fitted effect of over 65% in size
# Calcium and integrin-binding protein 1 (Homo sapiens), sequence (Q99828 whole entry, looked up): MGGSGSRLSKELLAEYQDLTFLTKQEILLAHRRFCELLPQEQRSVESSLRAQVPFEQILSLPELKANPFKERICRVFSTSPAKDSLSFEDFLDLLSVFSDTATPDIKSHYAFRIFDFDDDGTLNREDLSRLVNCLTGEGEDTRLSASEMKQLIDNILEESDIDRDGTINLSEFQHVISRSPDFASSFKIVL
# How it was run: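 Binding competition between test compounds and fluorescent alphaIIb peptide for 1 uM CIB1-GST is monitored by FP at 480/540 nm. Final compound range is up to 114 uM; unlabeled peptide serves as reference competitor.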
smiles,measurement,setting,value
CN1[C@@H]2CCC[C@H]1CC(NC(=O)c1nn(C)c3ccccc13)C2 (some centres undefined),max response,[1],3.13%
CC[C@@H](C)[C@H]1O[C@]2(CC[C@@H]1C)C[C@@H]1C[C@@H](C/C=C(\C)[C@@H](O[C@@H]3C[C@H](OC)[C@H](O[C@H]4C[C@H](OC)[C@@H](O)[C@H](C)O4)[C@H](C)O3)[C@@H](C)/C=C/C=C3\CO[C@@H]4[C@@H](O)C(C)=C[C@@H](C(=O)O1)[C@]34O)O2,Potency,[2],inactive
N=C1Sc2ccccc2C2=NCCCN12,Potency,[3],0.794 µM (active)
same,Potency,[4],7.94 µM (active)
C=C1/C(=C\C=C2/CCC[C@]3(C)[C@@H]([C@H](C)CCCC(C)(C)O)CC[C@@H]23)C[C@@H](O)C[C@@H]1O,Potency,[5],inactive
same,outcome,[6],inactive
same,Potency,[7],inactive
same,Potency,[8],inactive
same,Potency,[9],inactive
same,Potency,[10],inactive
same,Potency,[11],inactive
same,Potency,[12],inactive
CN1C(=O)CCC1c1cccnc1 (centres undefined),Potency,[5],inactive
same,outcome,[6],inactive
same,Potency,[13],inactive
same,Potency,[7],inactive
same,Potency,[14],inactive
same,Potency,[8],inactive
same,Potency,[9],inactive
same,Potency,[10],inactive
same,Potency,[11],inactive
same,Potency,[15],inactive
same,Potency,[16],inactive
same,Potency,[17],inactive
same,Potency,[12],inactive
same,Potency,[18],inactive
same,Potency,[19],inactive
CC1CCC2(C1)N=C(Nc1nc3ccccc3o1)NC1=C2C(=O)CCC1 (centres undefined),Potency,[20],inactive
O=C1CCCC2=C1C(c1ccncc1)N=C(Nc1nc3ccccc3o1)N2 (centres undefined),Potency,[20],inactive
